Results reported in PubChem BioAssay (NCATS).
Inconclusive results are not listed. A number with no mark means an inactive call. Calls follow the shape of the dose curve; as a rule, active = well fitted inhibition curve with a large enough effect; inconclusive = small, poorly fitted or top-dose-only effect; inactive = flat fitted curve, though single readings scatter.

system: MCC-26; experiment: qHTS assay to identify novel small-molecules to repurpose for Merkel cell carcinoma treatment (AID 1296009); settings: MCC and control cell lines, CellTiter-Glo viability, 72 h; series mostly up to 46 µM; activity change, negative = cytotoxicity: at the top concentration; also: nearly all actives have a fitted effect of over 60% in size
Outline: (§1)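 Cells were incubated with compound for 72 hr at 37 degree celsius before CellTiter-Glo addition. Luminescence was normalized with no-cell wells as full cytotoxicity and DMSO as baseline.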
% is scaled to controls: 0 for no effect and ±100 for the full control effect.

Structure (SMILES) | activity change, negative = cytotoxicity [%]
Cc1ccc(-c2ccccc2C#N)cc1 | 9.51
COC(=O)/C=C(/C)N | 6.4
CN1N=C(C(N)=O)CCC1=O | 9.36
CC(NC(CCc1ccccc1)C(=O)O)C(=O)N1C(=O)N(C)CC1C(=O)O (centres undefined) | 6.88
CN(C)CCN1CCN(c2cccc(Cl)c2)C1=O | 5
Cc1cc(O)c(C)c(C)c1O | -1.28
COC(=O)c1cc(Cl)ccc1OC | 10.7
COc1ccc(CCC(C)=O)cc1 | -2.77
CCCC(=O)Nc1ccc(O)c(C(C)=O)c1 | 7.99
Cc1ccc(C(C)OC(=O)C2(C)CCC(C(=O)O)C2(C)C)cc1 (centres undefined) | -1.99
O=C(C1CCCCC1)N1CC(=O)N2CCCc3ccccc3C2C1 (centres undefined) | 11.9
O=C(O)/C=C(\CC(=O)O)C(=O)O | 2.86
CC(C)(C)C(=O)OCOC(=O)C1N2C(=O)CC2S(=O)(=O)C1(C)C (centres undefined) | 8.25
Cc1c(N)cccc1C(F)(F)F | 9.5
CC(CC(C#N)(c1ccccc1)C(C)C)N(C)C (centres undefined) | 2.93
CC(C)(C)c1nnc(NS(=O)(=O)c2ccccc2)s1 | 8.08

Structure (SMILES) | activity change, negative = cytotoxicity [%]
Oc1ccccc1-c1nnco1 | 5.76
NS(=O)(=O)c1ccc(N2CCCCS2(=O)=O)cc1 | 4.54
Cc1ccc2ccc(Cl)cc2n1 | 7.36
Cc1cccc(C)c1NC(=O)c1cc(S(N)(=O)=O)c(Cl)cc1O | 6.86
CC(=O)OCC(=O)[C@@]1(O)[C@H](OC(C)=O)C[C@H]2[C@@H]3CCC4=CC(=O)C=C[C@]4(C)[C@@]3(F)[C@@H](O)C[C@@]21C | 4.89
CCN(CC)C(=O)C1CN2CCc3cc(OC)c(OC)cc3C2CC1OC(C)=O (centres undefined) | 17
COC(=O)CCCCC(CCSS/C(CCO)=C(\C)N(C=O)Cc1cnc(C)nc1N)SC(C)=O (centres undefined) | 10.2
COc1ccc(/C(C)=C/C(=O)O)c(OC)c1 | 12.5
OC1(c2ccc(Cl)cc2)CCNCC1 | -0.632
Cc1oc(-c2ccccc2)nc1CCC(=O)c1ccc(CC2SC(=O)NC2=O)cc1 (centres undefined) | 2.67
CCN(CC)CC(=O)Oc1ccc(NC(C)=O)cc1 | 7.61
CCCCCC[C@@H](CCC)C(=O)O | 5.78
CC(=O)c1ccc(O)c(C(N)=O)c1 | 8.76
COC(=O)/C=C\C(=O)OC | 13.9
COc1cc(OC)nc(O[C@H](C(=O)O)C(OC)(c2ccccc2)c2ccccc2)n1 | -2.9
C[C@H]1C[C@@H]2[C@H]([C@@H](O)C[C@@]3(C)[C@H]2CC[C@]3(O)C(=O)CO)[C@@]2(C)C=CC(=O)C=C12 | 0.67

system: MKL-1; experiment: as above; settings: MCC and control cell lines, CellTiter-Glo viability, 72 h; series mostly up to 46 µM; activity change, negative = cytotoxicity: at the top concentration
Outline: as §1

Structure (SMILES) | activity change, negative = cytotoxicity [%]
Cc1ccc(-c2ccccc2C#N)cc1 | 3.42
COC(=O)/C=C(/C)N | 10.3
CN1N=C(C(N)=O)CCC1=O | 4.37
CC(NC(CCc1ccccc1)C(=O)O)C(=O)N1C(=O)N(C)CC1C(=O)O (centres undefined) | 16.9
CN(C)CCN1CCN(c2cccc(Cl)c2)C1=O | 0.73
Cc1cc(O)c(C)c(C)c1O | 5.64
COC(=O)c1cc(Cl)ccc1OC | 15.6
COc1ccc(CCC(C)=O)cc1 | -8.62
CCCC(=O)Nc1ccc(O)c(C(C)=O)c1 | -1.89
Cc1ccc(C(C)OC(=O)C2(C)CCC(C(=O)O)C2(C)C)cc1 (centres undefined) | 5.64
O=C(C1CCCCC1)N1CC(=O)N2CCCc3ccccc3C2C1 (centres undefined) | 16.3
O=C(O)/C=C(\CC(=O)O)C(=O)O | 5.38
CC(C)(C)C(=O)OCOC(=O)C1N2C(=O)CC2S(=O)(=O)C1(C)C (centres undefined) | 1.89
Cc1c(N)cccc1C(F)(F)F | 7.14
CC(CC(C#N)(c1ccccc1)C(C)C)N(C)C (centres undefined) | 2.42
CC(C)(C)c1nnc(NS(=O)(=O)c2ccccc2)s1 | 3.32

Structure (SMILES) | activity change, negative = cytotoxicity [%]
Oc1ccccc1-c1nnco1 | 18.1
NS(=O)(=O)c1ccc(N2CCCCS2(=O)=O)cc1 | 7.24
Cc1ccc2ccc(Cl)cc2n1 | 10.6
Cc1cccc(C)c1NC(=O)c1cc(S(N)(=O)=O)c(Cl)cc1O | 1.28
CC(=O)OCC(=O)[C@@]1(O)[C@H](OC(C)=O)C[C@H]2[C@@H]3CCC4=CC(=O)C=C[C@]4(C)[C@@]3(F)[C@@H](O)C[C@@]21C | 3.93
CCN(CC)C(=O)C1CN2CCc3cc(OC)c(OC)cc3C2CC1OC(C)=O (centres undefined) | 14.9
COC(=O)CCCCC(CCSS/C(CCO)=C(\C)N(C=O)Cc1cnc(C)nc1N)SC(C)=O (centres undefined) | 4.54
COc1ccc(/C(C)=C/C(=O)O)c(OC)c1 | 1.62
OC1(c2ccc(Cl)cc2)CCNCC1 | -4.09
Cc1oc(-c2ccccc2)nc1CCC(=O)c1ccc(CC2SC(=O)NC2=O)cc1 (centres undefined) | -0.778
CCN(CC)CC(=O)Oc1ccc(NC(C)=O)cc1 | 4.71
CCCCCC[C@@H](CCC)C(=O)O | 6.98
CC(=O)c1ccc(O)c(C(N)=O)c1 | 8.2
COC(=O)/C=C\C(=O)OC | 10.2
COc1cc(OC)nc(O[C@H](C(=O)O)C(OC)(c2ccccc2)c2ccccc2)n1 | -4.1
C[C@H]1C[C@@H]2[C@H]([C@@H](O)C[C@@]3(C)[C@H]2CC[C@]3(O)C(=O)CO)[C@@]2(C)C=CC(=O)C=C12 | 18.2
